# sPLA2-III inh: Inhibits HGIII-sPLA2 liposome hydrolysis, primary screen; AID 743126; inhibition, % at 12.2 µM; QFRET BODIPY PC-A2 liposome hydrolysis, fluorescence; 370,000 tested, 0.56% active;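 active means inhibition above mean plus 3 SD of compounds lying within the high and low control bounds, cut at about 19% in these data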;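 further: 0% = median of test compound wells and 100% = no enzyme DMSO wells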
# HTR5A ag ctr: counter-screen for OPRM1-OPRD1 agonists: human HTR5A agonism; P47898; activation, % at 9.3 µM; HTR5A agonist assay, luminescence, cell-based; AID 504692; 340,000 tested, 0.61% active; in the data active means activation mostly above about 9.5%, no sharp cut-off; inactive means mostly below about 7.6%;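 further: 0% = cells with vehicle only and 100% = reference agonist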
# Target sequence (P47898 whole entry, looked up): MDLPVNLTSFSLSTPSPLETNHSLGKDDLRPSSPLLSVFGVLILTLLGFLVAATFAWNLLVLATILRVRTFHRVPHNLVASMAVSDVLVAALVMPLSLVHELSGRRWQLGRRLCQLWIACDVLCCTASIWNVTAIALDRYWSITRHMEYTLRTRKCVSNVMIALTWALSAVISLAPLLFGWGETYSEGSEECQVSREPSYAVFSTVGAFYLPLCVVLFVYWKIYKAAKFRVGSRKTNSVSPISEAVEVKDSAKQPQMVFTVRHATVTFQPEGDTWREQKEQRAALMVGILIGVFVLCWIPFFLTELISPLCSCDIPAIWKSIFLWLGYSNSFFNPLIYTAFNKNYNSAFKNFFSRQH
# MOR-DOR ag-1: agonists of human mu-delta opioid receptor heterodimerization. activation, % at 9.3 µM. 340,000 tested, 0.3% active. P35372+P41143. cells, OPRM1-OPRD1 heterodimerization, luminescence;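 further: 0% = vehicle-treated cells and 100% = reference agonist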
# m5-HT2A agonist: activates the mouse 5-HT2A serotonin receptor; 360,000 tested, 0.66% active; activation, % at 7.6 µM; AID 624169; P35363; CHO-K1 mHTR2A beta-arrestin complementation, luminescence; percent of 30 µM serotonin response;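 active means activation above a run cutoff, the mean activation of all tested compounds plus 3 SD, cut at about 14% in these data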;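 further: 0% = plate median of compound wells and 100% = 30 µM serotonin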
# MOR-DOR inv ag: mu-delta opioid heterodimer inverse agonism; cell-based MOR-DOR heterodimer luminescence; 340,000 tested, 0.21% active; inhibition, % at 9.3 µM; in the data active means inhibition above about 22%, passing the limit was not always enough;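 further: 0% = cells with DMSO and 100% = wells without cells with DMSO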
# HTR5A inv ctr: inverse agonist of human HTR5A in OPRM1-OPRD1 counter-screen | inhibition, % at 9.3 µM | HTR5A cell line, luminescence, inverse agonism | 340,000 tested, 0.083% active; in the data active means inhibition mostly above about 23%, no sharp cut-off; inactive means mostly below about 18%;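 further: 0% = cells with DMSO and 100% = no-cell wells with DMSO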
# MOR-DOR ag-2: counter-screen for HTR5A agonists: OPRM1-OPRD1 heterodimerization agonism; U2OS counter-screen cells, complementation luminescence, 3 h; shares compounds with HTR5A ag ctr; 800 tested, 13% active; activation, % at 9.3 µM; AID 504913
# HTR5A ag confirm: HTR5A (human) agonism, confirmation; shares compounds with HTR5A ag ctr; AID 504915; HTR5A agonist cell assay, luminescence; activation, % at 9.3 µM; 800 tested, 17% active; in the data active means activation above about 17%;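 further: 0% = cells with vehicle only and 100% = full reference agonist response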
# An asterisk follows results filed as active; . = no result given; ! = repeats disagree. Rows were chosen to be rich in hits. Some 2.2% of all compounds tested hit in one or more screens of this group. Unless noted, no stated cut-off is given here; in the data, active means activation above about 18%; inactive means the rest.
SMILES,sPLA2-III inh,HTR5A ag ctr,MOR-DOR ag-1,m5-HT2A agonist,MOR-DOR inv ag,HTR5A inv ctr,MOR-DOR ag-2,HTR5A ag confirm
O=C1N(c2ccccc2C(F)(F)F)O[C@@]1(c1ccccc1)C1CCCCC1,5,4,-3,-4,12,-21,.,.
O=C(Nc1ccc2c(c1)OCO2)c1cc(-c2ccccc2Cl)on1,-4,17*,7,0,-46,-34,0,4
CCC[C@H]1[C@@H](NC(=O)C2CCOC2)CC[C@@]23CCCN2C(=O)CCC[C@@H]13 (stereo partly specified),2,.,.,.,.,.,.,.
O=C(COc1ccc(C(=S)N2CCC(Cc3ccccc3)CC2)cc1)N1CCOCC1,4,15*,-1,-5,4,-43,5,3
COc1ccc(Cn2c(N)c(S(=O)(=O)c3cccs3)c3nc4ccccc4nc32)cc1,-1,15*,3,1,-13,-5,3,3
COC(=O)C1=C(C)N(Cc2ccccc2C(F)(F)F)C(=NCc2cccc(C(F)(F)F)c2)NC1c1ccc(F)cc1 (stereo unspecified),-7,.,.,.,.,.,.,.
O=C(CS(=O)(=O)c1ccc(F)cc1)Nc1nnc(-c2ccccc2Cl)o1,-5,34*,-2,-3,11,-92,0,-5
CCC(=O)OCCCN1CCC2(CCCCC2)C1=O,7,.,.,.,.,.,.,.
CN(C)S(=O)(=O)c1cccc(COC(=O)c2ccc(Cl)cc2O)c1,-19,16*,1,6,-3,18,39*,-3
O=C(CCC(=O)OCC(=O)c1ccc([N+](=O)[O-])cc1)NC1CCCCC1,11,-5,-3,-2,17,-18,.,.
CC1CCC2(CCC(=O)N2CCCOC(=O)NC(C)(C)C)CC1 (stereo unspecified),18,.,.,.,.,.,.,.
CCCC(=O)Nc1cc(C)c2c(=O)oc3ccccc3c2n1,8,0,1,-4,-5,0,.,.
Cc1cc(C)nc(SCC(=O)N/N=C\c2sccc2C)n1,-3,22*,0,-1,1,-48,2,22*
O=C(c1ccc(S(=O)(=O)Nc2ccccc2)cc1)N1CCC1,-5,8,0,2,3,-24,.,.
COc1ccc2[nH]cc(CCNC(=O)C3CCCO3)c2c1 (stereo unspecified),-4,42*,-2,8,11,-139,3,35*
O=[N+]([O-])c1ccccc1/C=C/C1Nc2cccc3cccc(c23)N1,7,.,.,.,.,.,.,.
Cc1ccc(NC(=O)C2C3/C=C\CCCCC32)cc1C (stereo unspecified),1,20*,6,-2,-36,-8,6,11
Cc1ccc(Nc2nc(N)nc(CN3CCN(Cc4ccc5c(c4)OCO5)CC3)n2)cc1Cl,-22,18*,1,-5,-6,-18,0,5
O=c1[nH]c(C2CCN(S(=O)(=O)Cc3ccccc3)CC2)nc2c1nnn2Cc1cccc(Cl)c1,-14,14*,2,6,-13,-43,1,1
CCOC(=O)C1=NOC(C(=O)NC2CCCC2)(C(=O)C2CC2)C1 (stereo unspecified),8,.,.,.,.,.,.,.
Cc1ccc(-n2c(=O)[nH]c3c(C(N)=O)nc(CC(C)C)nc32)cc1,4,-8,1,-6,-4,-10,.,.
COc1cc(/C=C2\SC(=O)N(CCN)C2=O)ccc1OS(=O)(=O)c1cc(C)ccc1C,-1,22*,9,-1,-42,-64,19*,15
CC(=O)N1CCN(c2ccc(N3CCN(Cc4ccccc4)[C@H](C)C3)c(C)c2)[C@H](C)C1,8,.,.,.,.,.,.,.
CCN=c1scc(-c2ccco2)n1/N=C/c1ccc(O)cc1,4,1,-2,6,9,-4,.,.
CCOC(=O)CC[C@H]1CC[C@]2(CCCN(C(=O)c3cccnc3)C2)O1,-2,.,.,.,.,.,.,.
COC(=O)[C@]12C[C@H](CC(=O)NCc3ccc(C)o3)C(=O)N(Cc3ccc4c(c3)OCO4)C1=C[C@H](C(C)(C)C)O[C@@H]2C,-18,.,.,.,.,.,.,.
